Compound activity deposited in PubChem BioAssay by National Center for Advancing Translational Sciences (NCATS).
Tau fluor cs: counter-screen for tau fibril formation inhibitors; tau K18 P301L Alexa594 fluorescence, heparin fibrillization; Potency, µM (highest dose often 57.7 µM), for inactives: at the top dose activity change, negative = decrease; hit rate 0.93% among 280,000; further: potency means the concentration at half of the fitted maximal effect; nearly all actives have a fitted effect of over 55% in size
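Human tau K18 P301L (15 uM unlabeled, 0.24 uM Alexa 594-labeled) in 100 mM sodium acetate pH 7 with 20 uM heparin, 6 hr at 37 C. ThT 30 uM added, 1 hr ambient; Alexa 594 FP and total fluorescence read at 555/632 nm.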
Tau FP inhib: blocks human tau fibril formation measured by polarization | P10636 | K18 P301L tau heparin fibrillization, Alexa594 FP, 6 h | Potency, µM (highest dose often 57.7 µM), for the others: top-dose activity, negative = inhibition, actives largely listed as inhibitors | hit rate 0.39% among 280,000 | AID 1468; further: potency means the concentration at half of the fitted maximal effect; nearly all actives have a fitted effect of over 55% in size
Target sequence (P10636 561-689 P618L limits assumed): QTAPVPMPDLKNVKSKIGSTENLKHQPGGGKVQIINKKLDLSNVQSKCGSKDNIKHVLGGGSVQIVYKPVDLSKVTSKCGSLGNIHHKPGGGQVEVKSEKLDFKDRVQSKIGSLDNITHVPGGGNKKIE
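FP of Alexa 594-tau after heparin (20 uM) induction. Substrate: human K18 P301L, 15 uM unlabeled, 0.24 uM labeled. Buffer 100 mM sodium acetate pH 7. 6 hr, 37 C.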
Tau ThT inhib: tau fibrillization inhibition (ThT binding) | recombinant tau K18 P301L, heparin-induced fibrillization, ThT fluorescence | P10636 | Potency, µM (series often up to 57.4 µM), without a hit: at the highest dose activity, negative = inhibition, hits mostly inhibitors | hit rate 2.1% among 270,000 | AID 1460; further: potency means the concentration at half of the fitted maximal effect; nearly all actives have a fitted effect of over 55% in size
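Using a mix of unlabeled (15 uM) and Alexa 594-labeled (0.24 uM) tau K18 P301L, heparin-triggered fibrillization over 6 hr at 37 C was scored by ThT fluorescence.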
FBPA coupling cs: inhibits coupling enzyme system, counter-screen for aldolase hits; hit rate 0.67% among 290,000; coupling enzyme system counterscreen, AmpLite Red fluorescence; activity change, negative = inhibition, % at 58.2 µM, hits read low; in the data active means activity change below about -30%
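Fluorescence at 525 nm excitation and 598 nm emission measured inhibition of the coupled detection system without aldolase. Compounds (at 57.5 uM final) were preincubated 10 min at room temperature with coupling enzyme reagent before a 20 min substrate/AmpLite Red step.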
Sfp PPTase inh: blocks B. subtilis Sfp PPTase activity. Q9F4F7. Biochemical Sfp PPTase activity, qHTS. Potency, µM, inactives show largest response in the series, negative = inhibition, usual class: inhibitors. hit rate 3.5% among 310,000. AID 1490;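 further: the enzyme is Sfp with the accession as filed and its product quenches rhodamine fluorescence; potency means the concentration at half of the fitted maximal effect; 0% = enzyme reaction without inhibitor and -100% = no enzyme wells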
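Sfp 15 nM + cpd, 15 min RT; start w/ rhodamine-CoA 5 uM, BHQ-2-YbbR 12.5 uM (final); 50 mM Hepes pH 7.6, 10 mM MgCl2, 0.01% NP-40, 0.01% BSA; read 525/598 nm at 0 and 30 min.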
The depositor's hits bear a star; ? = inconclusive; . = not tested or not shown; ! = not confirmed by another sample; [ ] = dose if it differs, or a comment. Hits are enriched below; roughly 5.2% of the tested compounds scored in any of these assays. Unless noted, the call rests on the fitted dose curve; in most records, active means well fitted curve in the direction sought with a large enough effect; inconclusive means small, poorly fitted or top-dose-only effect, or another doubt; inactive means no such curve, though single readings can be large; an effect the other way counts as inactive or inconclusive. Unless noted, on the % scale 0 is the no-effect control and ±100 the full control effect.

SMILES	Tau fluor cs	Tau FP inhib	Tau ThT inhib	FBPA coupling cs	Sfp PPTase inh
O=C(/C=C/C#Cc1cccc(NS(=O)(=O)c2ccccc2)c1)NO	.	.	.	-9	-16%
Cc1c(NC(=O)CN2CCN(c3ccc([N+](=O)[O-])cc3)CC2)c(=O)n(-c2ccccc2)n1C	1%	4%	?	4	11%
CO/N=C/c1ccc(Sc2ccccc2)c([N+](=O)[O-])c1	?	-4%	?	2	-16%
CC(C)(C)OC(=O)N1CCC(c2nnc(SCc3ccccc3F)o2)CC1	-19%	-14%	?	.	.
CCN(Cc1ccccc1)C1CCN(Cc2ccc(SC)cc2)CC1	-18%	-2%	-18%	1	32µM*
Cc1cccc(OCc2ccc(-c3nc(C#N)c(N4CCC(C(N)=O)CC4)o3)o2)c1	?	9%	-17%	.	.
COc1cc(NC(=O)CCc2c(C)nc3nc(-c4cc(OC)cc(OC)c4)nn3c2C)cc(OC)c1	?	-12%	?	.	.
O=C(OCC(=O)N1CCCc2ccccc21)c1cncc(Br)c1	-13%	6%	?	-4	71µM*
Cc1nn(C)c(C)c1CN(C)C(=O)c1cc2nc(-c3ccco3)cc(C(F)(F)F)n2n1	0%	2%	-15%	1	11%
Cc1cc(Nc2cccc(C(F)(F)F)c2)nc2ccc(NC(=O)c3cccc(Cl)c3)cc12	7.1µM*[quencher]	?	?	.	.
O=C(Nc1ccc(Cl)c(Cl)c1)c1ccc(Cl)c(Cl)c1	-27%	?	-7%	-10	2%
Cn1c(=O)n(Cc2ccccc2Cl)c2ccccc21	-2%	-5%	2%	0	?
Cc1cc(C)c2nc(N(CCN(C)C)C(=O)c3ccc4ccccc4c3)sc2c1	.	.	.	1	56µM*
O=C(Nc1ccc2nc(SCC(=O)N3CCCc4ccccc43)sc2c1)c1ccccc1	?	?	-11%	.	.
CCOc1ccc(Sc2cc(C(=O)NC(C)c3ccccc3)c3ccccc3n2)cc1 (stereo not drawn)	-13%	-5%	-4%	.	.
COc1ccc(/C=N/NC(=O)Cc2csc(Nc3cccc(C(F)(F)F)c3)n2)cc1C	18µM*[quencher]	?	?	-1	3%
CCC(C(=O)Nc1ccc(C(=O)OC)cc1)n1c(=O)c(-c2ccccc2NC(C)=O)nc2ccccc21 (stereo not drawn)	9%	10%	2%	.	.
Cn1c2c(c(=O)n(C)c1=O)C1(C(=O)Nc3ccccc31)C(C#N)=C(N)O2 (stereo not drawn)	-23%	?	14µM*	-54*	-16%
COc1ccc(OC)c(C2=Nn3c(nnc3-c3cc(OC)ccc3OC)SC2)c1	.	.	.	1	3%
N#Cc1ccc(-c2cccnc2)nc1SCC(=O)c1ccccc1	?	-3%	4.5µM*	2	-2%
COc1cc(C2NC(=O)c3c(sc4c3CCN(C)C4)N2)ccc1OC(=O)c1ccccc1 (stereo not drawn)	-14%	-6%	13µM*	.	.
CCOC(=O)c1ccccc1NC(=O)c1cnc(N2CCOCC2)c2ccccc12	-16%	2%	-7%	.	.
CCOc1ccc(C(=O)Nc2ccc3nc(Nc4cccc(C(F)(F)F)c4)cc(C)c3c2)cc1OCC	3.5µM*[quencher]	-8%	?	.	.
Cc1cc(C(=O)O)ccc1-c1ccc(/C=C2\NC(=O)N(Cc3ccccc3Cl)C2=O)o1	7%	4%	10%	-12	13µM*
Cc1ccc(NS(=O)(=O)c2cc(N)ccc2Cl)c(C)c1	-13%	10%	-4%	-33*	-20%
SMILES	Tau fluor cs	Tau FP inhib	Tau ThT inhib	FBPA coupling cs	Sfp PPTase inh
CC1=NN(c2ccccc2)C(=O)/C1=C/c1ccc(Cl)cc1	.	.	.	0	-23%
COC(=O)CCCC1=CC2=CC(=O)C(C)(OC(=O)CCc3ccccc3)C(=O)C2=CO1 (stereo not drawn)	?	?	25µM*!	1	-22%
OCCn1nc2c3ccccc3nc-2n(-c2ccccc2)c1=S	-5%	1%	?	-2	50µM*
CCc1ccc(C(=O)c2cnc3ccc(F)cc3c2S(=O)(=O)c2ccccc2)cc1	-22%	-14%	-15%	.	.
COc1cc(/C=C(\C#N)c2nc(-c3cc4ccccc4oc3=O)cs2)ccc1O	?	4%	3.5µM*	2	8%
CCOc1ccccc1CNC(=O)c1ccc(Cn2c(SCc3ccccc3)nc3cccnc32)cc1	?	-4%	-16%	.	.
O=C(c1ccc2c(c1)N(Cc1ccccc1F)C(=O)c1ccccc1S2(=O)=O)N1CCN(c2ccccc2F)CC1	-17%	0%	-5%	.	.
Cc1ccc2nc(NC(=O)COC(=O)c3ccc(Br)o3)sc2c1	?	?	?	0	25µM*
COCC(C)NC(=O)c1cc2cccc([N+](=O)[O-])c2[nH]1 (stereo not drawn)	-5%	16%	.	1	6%
CC[n+]1c(/C=C(/C)SC)sc2ccccc21	-11%	-11%	-15%	-3	?
COc1ccc(-c2ccc(=O)n(CC(=O)Nc3ccc(N(C)C)cc3)n2)cc1	?	2%	?	.	.
CC1CCc2onc(C(=O)N3CCN(c4ccc(F)cc4)CC3)c2C1 (stereo not drawn)	1%	3%	-3%	.	.
CCOc1ccc(/C=N/Nc2ccccn2)cc1	-24%	11%	?	3	-24%
CO[C@H]1[C@H](O[C@H]2O[C@@H](C)[C@@H](O[C@@H]3C[C@](C)(O)[C@H](O)[C@H](C)O3)[C@@H](N(C)C)[C@@H]2O)[C@@H](CC=O)C[C@@H](C)[C@@H](O[C@H]2CC[C@H](N(C)C)[C@H](C)O2)/C=C\C=C/C[C@@H](C)OC(=O)C[C@H]1O	.	.	.	-1	20%
C/C(=N/O)c1ccccn1	8%	-6%	-8%	-1	40µM*
Nc1c(C=C2C=CC(=O)C=C2)c(=O)nc2snc(SCc3ccccc3)n12	?	?	7.9µM*	20	-18%
C(=N\Nc1nc(-c2ccccc2)cs1)/c1ccco1	14µM*[quencher]	?	14µM*	-5	?
CCCCCCCCCCCCC/C=C/[C@@H](O)[C@H](CO)N(C)C	-6%	-3%	-4%	-2	15%
Cc1ccc(/C=N/n2c(C3CCCCC3)n[nH]c2=S)cc1	.	.	.	0	50µM*
O=C(/C(=C/O)N=Nc1ccc(Cl)cc1)c1ccncc1	-27%	-8%	20µM*	.	-1%
CC(C)C(c1nnnn1C1CCCCC1)N1CCc2ccccc2C1 (stereo not drawn)	0%	-2%	-6%	-28	-16%
O=C(/C=C/c1ccccc1F)c1cccc([N+](=O)[O-])c1	?	19%	?	1	2.8µM*
CCC(=O)C1=C(c2ccc(F)cc2)N(C(=O)CC)n2cnnc2S1	-28%	?	10µM*	.	.
CCC(=O)N1CCN(c2ccc(NC(=S)NC(=O)c3ccc(OC)c([N+](=O)[O-])c3)cc2)CC1	?	?	2.5µM*	0	-15%
